Experimental data: ChEMBL document CHEMBL3988442, “University of Dundee, Small-Polar-MMV Screening Library” (2021)
Screen size: about 69,000 compounds; about 1,000 (1.4%) showed an effect of 50% or more. For the sample, strong results were picked, then their nearest neighbours and some compounds at random.

Tested on: Leishmania donovani
Assay: Leishmania intramacrophage assay
Assay type: functional, organism-based
Parameters: scale not given: in the data most compounds retested in dose-response had high values

| SMILES | Percent Effect (30.3 µM, […]) [%] | Percent Effect (30 µM, 30.03 µM) [%] |
| --- | --- | --- |
| CCN(CCO)C(=O)c1cc(Cn2c(C)nc3ccccc32)[nH]n1 | 22.11 |  |
| CCC(N)C(=O)N1CCC(OCc2ccc(Cl)c(Cl)c2)CC1.Cl (configuration not stated) | 81.5 |  |
| CN1CCCC1(CCCc1cccnc1)C(=O)NCc1nccn1C (configuration not stated) | 27.11 |  |
| OCc1c(Cl)ncn1-c1ccccc1 | 61.75 |  |
| COc1cc(C#N)ccc1OC12CCCN(CC1)C2 (configuration not stated) | 20.92 |  |
| Cc1cncc(C(=O)N2CCC3(CC2)NC(=O)CC3c2ccccc2)c1.O=C(O)C(F)(F)F (configuration not stated) | 4.194 |  |
| Cc1nc(COC(=O)c2cccc3c2OCCO3)no1 | 59.03 |  |
| Cc1ncn(CCNC(=O)Nc2ccc(F)c(Cl)c2)c(=O)c1C | 0.8424 |  |
| CCCS(=O)(=O)CC(=O)N1CCN(CC2CC2)c2ccccc21 | 3.775 |  |
| Cc1ccc2c(ccn2CC(=O)NC[C@@H]2CCCN3CCCC[C@H]23)c1 |  | 26.96 |
| O=C(Cc1cccs1)NC1CCN(c2cccc(F)c2)CC1 |  | 26.53 |
| Cn1cccc1C(=O)N1CCC(c2nccn2Cc2ccncc2)CC1 | 6.64 |  |
| Cc1nnc([C@@]23CCO[C@@H]2CCN(S(=O)(=O)c2cccnc2)C3)o1 | 17.24 |  |
| O=C(O)C(F)(F)F.O=C(O)C(F)(F)F.O=C(c1cccnc1)N1CCC[C@]2(C[C@H](Oc3ncccc3F)CO2)C1 | 55.01 |  |
| CCCc1nnnn1Cc1cn2c(C)cccc2n1 | 19.02 |  |
| CCn1c(N)nc2cc(C(=O)N3Cc4ccccc4C3)cnc21 | 1.909 |  |
| COc1cc2nc(NCc3scnc3C)nc(N)c2cc1OC | 62.63 |  |
| CC1(C)CN(C(CNS(N)(=O)=O)c2ccc(Cl)cc2)CCO1 (configuration not stated) | -5.286 |  |
| CCO[C@H]1CO[C@@]2(CCCN(Cc3nc(C)cs3)C2)C1.O=C(O)C(F)(F)F |  | 20.53 |
| CCNC(=O)[C@@H]1C[C@@H](N)CN1Cc1ccc(Sc2ccc(C)cc2)o1 | 97.85 |  |
| CN(C)CC1(O)CCCN(c2noc(-c3ccccc3)n2)CC1 (configuration not stated) | 2.473 |  |
| CC(=O)N1CCC(c2ccnc(Nc3cc(C(F)(F)F)ccn3)n2)C1 (configuration not stated) | 43.14 |  |
| CCCc1noc(C2CC(=O)N(CCN(C)C)C2)n1 (configuration not stated) | 24.39 |  |
| Cc1nc(CN(C)C)cc(N2CCCC(COc3ccc(F)cc3)C2)n1 (configuration not stated) | -8.427 |  |
| CCc1nc2c(NCC3COc4c(cccc4OC)C3)ncnc2o1 (configuration not stated) | 45.88 |  |
| CN1CCCN(C(=O)c2nc3sccn3c2-c2ncc[nH]2)CC1 | 0.9103 |  |
| O=C1NCC(C(=O)N(Cc2cccc(Br)c2)C2CC2)N1 (configuration not stated) | -2.381 |  |
